Compound activity as filed in PubChem BioAssay.
Sampled rows, rich in hits. Any-hit rate of the full collection: about 7.6%.
RORg inh: ROR gamma (mouse) transcription inhibition. P51450. Drosophila S2 Gal4-RORgamma UAS-luciferase reporter, 20 h. Potency, µM (highest dose often 53.6 µM), inactives show at the highest dose activity change, negative = inhibition, most hits filed as inhibitors. 310,000 compounds, 5.4% hits. AID 2551; note: potency is the fitted concentration of half-maximal effect; % is set by controls: 0 for no effect and ±100 for the full control effect; nearly all actives have a fitted effect of over 60% in size
Target sequence (P51450 whole entry, looked up, the tested form may be a part): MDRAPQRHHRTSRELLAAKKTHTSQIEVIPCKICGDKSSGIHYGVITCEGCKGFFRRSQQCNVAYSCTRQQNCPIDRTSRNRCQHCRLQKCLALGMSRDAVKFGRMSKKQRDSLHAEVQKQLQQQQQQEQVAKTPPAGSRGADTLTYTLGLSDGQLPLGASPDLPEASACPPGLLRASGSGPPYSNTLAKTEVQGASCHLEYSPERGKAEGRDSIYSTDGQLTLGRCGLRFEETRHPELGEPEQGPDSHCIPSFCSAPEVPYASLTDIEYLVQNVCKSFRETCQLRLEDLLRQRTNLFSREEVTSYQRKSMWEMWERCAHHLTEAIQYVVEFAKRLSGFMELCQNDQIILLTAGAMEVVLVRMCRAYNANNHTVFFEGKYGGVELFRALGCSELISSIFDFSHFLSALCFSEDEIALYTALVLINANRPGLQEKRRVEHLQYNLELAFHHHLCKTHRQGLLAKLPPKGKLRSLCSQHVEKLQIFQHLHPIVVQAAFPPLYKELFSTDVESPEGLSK
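Using a luciferase readout, inhibitors were identified by reduced reporter activity in Drosophila cells coexpressing a copper-inducible Gal4–ROR gamma fusion and UAS-driven Photinus luciferase, incubated 20 hr after 700 uM copper sulfate.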
Giardia killer: kills Giardia lamblia. Giardia lamblia trophozoite viability. activity change, % at 7.66 µM, hits read low. 340,000 compounds, 0.15% hits. AID 540267; in the data active = activity change below about -80%; inconclusive = between about -30% and that limit;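 note: parasites exposed to compound for two days anaerobically before the ATP read; % is set by controls: 0 for no effect and ±100 for the full control effect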
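ATP-content bioluminescence gauges trophozoite survival. Cells (100/well) receive compound and incubate anaerobically for 48 hrs at 37 deg C; detection reagent follows for 15-30 min at room temperature.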
p53 reactivation: re-activators of mutant p53; H1299 p53-A138V BP100-luciferase reporter, luminescence, 24 h; Potency, µM (highest dose often 92.2 µM), for inactives: at the top dose activity change, positive = activation, hits mostly activators; 320,000 compounds, 0.063% hits; note: potency is the fitted concentration of half-maximal effect; % of control where 0% means no effect; nearly all actives have a fitted effect of over 45% in size
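H1299 (p53-null), stable ts p53-A138V + BP100-Luc; 1000 cells/well, Opti-MEM/10% FBS; cpd 4 pt, 1:5; 24 h, 37 deg C, 5% CO2; detection reagent 10 min RT; luminescence.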
BRCA1 expr act: activators of BRCA1 expression; MCF7-BRCA1-FFLuc reporter, luminescence, 48 h; response scale: scaled: vehicle 0%, 10 µM genistein 100%; AID 624202; Potency, µM (titrated, usually from 46.1 µM), inactives show at the highest dose activation, actives largely listed as activators; 380,000 compounds, 1.1% hits; note: potency is the fitted concentration of half-maximal effect; nearly all actives have a fitted effect of over 80% in size
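MCF7-BRCA1-FFLuc, 2000 cells/well; 2 h attach, 37 °C/5% CO2; compound 48 h; luciferase substrate 15 min; luminescence end-point. Norm. to genistein 10 microM max activation and DMSO; concentration-response curves fitted.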
VP16 counter: counter-screen for ROR gamma inhibitors: Gal4-VP16 reporter; 310,000 compounds, 3.5% hits; Drosophila S2 Gal4-VP16 UAS-luciferase, luminescence, 20 h; Potency, µM (top dose mostly 53.6 µM), inactives show at the top dose activity, negative = inhibition, usual class: inhibitors;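 note: Gal4-VP16 expression switched on by copper sulfate through the metallothionein promoter; potency is the fitted concentration of half-maximal effect; % is set by controls: 0 for no effect and ±100 for the full control effect; nearly all actives have a fitted effect of over 50% in size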
ELG1 DNA repair: ELG1-dependent DNA repair inhibition; HEK293T ELG1-luciferase reporter, luminescence, 16 h; DNA damage induced by 5-fluorouridine; Potency, µM (titrated, usually from 46.1 µM), without a hit: at the top dose activity change, negative = inhibition, actives largely listed as inhibitors; 330,000 compounds, 2.3% hits; note: potency is the fitted concentration of half-maximal effect; % is set by controls: 0 for no effect and ±100 for the full control effect; nearly all actives have a fitted effect of over 55% in size
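DMSO vehicle served as the neutral condition. Each well held 2,000 cells given 5-fluorouridine plus compound; after 16 hr at 37 °C/5% CO2, ONE-Glo was added and luciferase measured 30 min later.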
The depositor's hits bear a star; [ ] = remark or other dose. Unless noted, calls come from the whole dose curve; as a rule, active = well fitted curve in the direction sought with a large enough effect; inconclusive = small, poorly fitted or top-dose-only effect, or another doubt; inactive = no such curve, though single readings can be large; an effect the other way counts as inactive or inconclusive.

`CN(C)CCCNC(=O)/C(=N\O)c1ccccc1` gave RORg inh -20%, Giardia killer 2, p53 reactivation -2%, BRCA1 expr act -1%, VP16 counter 2% and ELG1 DNA repair 3%.
`O=C(Cc1ccccc1)NC(=S)Nc1ccc2oc(-c3ccccc3)nc2c1` gave RORg inh 7.1µM*, p53 reactivation inconclusive, VP16 counter 7.1µM* and ELG1 DNA repair inconclusive.
Screening O=C(Nc1ccccc1Cl)N1CCCN(c2nc(-c3ccccc3)ns2)CC1 returned RORg inh 23%, Giardia killer 10, p53 reactivation -1%, BRCA1 expr act -53%, VP16 counter -8% and ELG1 DNA repair inconclusive.
For O=C(NN=Cc1cccc([N+](=O)[O-])c1)c1cc(-c2cccnc2)nc2ccccc12 the results were Giardia killer 24, p53 reactivation 0%, BRCA1 expr act -34% and ELG1 DNA repair 23µM*.
`O=C(O)CC/C(=C\c1cc([N+](=O)[O-])ccc1Cl)c1nc2ccccc2s1` gave RORg inh 3%, Giardia killer -6, p53 reactivation 1%, BRCA1 expr act -30%, VP16 counter 2% and ELG1 DNA repair 3%.
`COc1cccc(CNC(=O)[C@@H]2CCCN2C(=O)[C@H]2CCCCN2C(=O)c2c(F)cccc2F)c1` gave BRCA1 expr act 6%.
Screening COc1ccc2[nH]c(=O)c(CN(C)C(=O)C3CCCCC3)cc2c1 returned RORg inh -3%, Giardia killer -6, p53 reactivation 3%, BRCA1 expr act -26%, VP16 counter -6% and ELG1 DNA repair 13%.
Screening CCCn1c(Nc2nc3ccccc3n2C)nc2ccccc21 returned RORg inh -38%, Giardia killer 18, p53 reactivation -31%, BRCA1 expr act -119%, VP16 counter -11% and ELG1 DNA repair inconclusive.
For c1ccc(-c2n[nH]c3c2CCC3)cc1 the results were RORg inh 13µM*, Giardia killer -9, p53 reactivation -12%, BRCA1 expr act 2%, VP16 counter -21% and ELG1 DNA repair -1%.
`CC1CCc2c(sc3ncnc(NCCN4CCOCC4)c23)C1` (centres undefined) gave RORg inh -6%, Giardia killer 13, p53 reactivation -1%, BRCA1 expr act -4%, VP16 counter 20% and ELG1 DNA repair -3%.
Cc1ccc(/C=N/NC(=O)c2nnn(-c3nonc3N)c2CN(C)c2ccccc2)s1 was read as RORg inh 18µM*, Giardia killer -4, p53 reactivation -4%, BRCA1 expr act 0%, VP16 counter inconclusive and ELG1 DNA repair 13%.
Screening CCC(C)(C)NC(=O)C(c1ccc(OC)cc1)N(CCOC)C(=O)CCC(=O)Nc1nccs1 (centres undefined) returned RORg inh -1%, Giardia killer -3, p53 reactivation 0%, BRCA1 expr act -2%, VP16 counter -6% and ELG1 DNA repair -16%.
`CCN(c1ccccc1)S(=O)(=O)c1cc(C(=O)Nc2ccc(Br)cc2)ccc1F` gave RORg inh 17%, Giardia killer 25, p53 reactivation -3%, BRCA1 expr act -75%, VP16 counter 13µM* and ELG1 DNA repair inconclusive.
O=C1c2ccc3c4c(ccc(c24)C(=O)N1c1cccc(O)c1)C(=O)N(c1cccc(O)c1)C3=O was read as RORg inh inconclusive, Giardia killer -14, p53 reactivation -11%, BRCA1 expr act -75%, VP16 counter inconclusive and ELG1 DNA repair 6.5µM*.
Screening CCN(CC)C(=O)c1sc2nc(-c3cccs3)cc(-c3cccs3)c2c1N returned RORg inh -40%, Giardia killer -10, p53 reactivation 0%, BRCA1 expr act -16%, VP16 counter -1% and ELG1 DNA repair -3%.
For CC1(C(=O)Nc2ccc(S(=O)(=O)Nc3ncccn3)cc2)CCCC1 the results were Giardia killer 2, p53 reactivation -1%, BRCA1 expr act -4% and ELG1 DNA repair 20%.
